# PubChem BioAssay
# The source made the active and inactive calls.
# Legend:
# [1] = E. coli DRC41 culture turbidity changes, primary screen, E. coli filamentation inducer project, strain DRC41, OD650, 48 h (AID 1152);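 note: E. coli MC1000 strain DRC41 lacking acrAB efflux pump and sulA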; details: E. coli DRC41 (acrAB sulA), higher = more signal, called active from +8 up or from −8 down
# [2] = small-molecule binders of probe aLefty1, primary screen, biochemical, small-molecule microarray, 635/667 nm fluorescence (AID 1153); details: higher = more signal;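 note: score merges spot fluorescence with signal-to-noise ratio from the scanned slide images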
# [3] = PSAC antagonists in infected red cells, primary screen, cell-based, P. falciparum Indochina, OD700, 1 h (AID 1154); details: P. falciparum Indochina infected RBC osmotic lysis, higher = more signal, called active from +8 up or from −8 down
# [4] = PSAC antagonists in infected red cells, primary screen, cell-based, P. falciparum Indochina, OD700, 2 h (AID 1155);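 note: lysis reports solute entry through the parasite surface anion channel PSAC; channel blockers reduce lysis of infected cells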; details: P. falciparum Indochina infected erythrocytes, osmotic lysis OD700; higher = more signal, called active from +8 up or from −8 down
# [5] = osmotic lysis modulators in infected erythrocytes, primary screen, PSAC antagonist project, cell-based, P. falciparum Indochina, OD700, 3 h (AID 1156); details: higher = more signal, called active from +8 up or from −8 down
# [6] = PSAC antagonists in infected red cells, primary screen, cell-based, P. falciparum Indochina, OD700, 18 h (AID 1157); details: P. falciparum Indochina infected erythrocytes, osmotic lysis OD700, 18 h; higher = more signal, called active from +8 up or from −8 down
# [7] = modulators of S6 phosphorylation in cells, primary screen, cell-based, A549, cytoblot, luminescence, serum-stimulated (AID 1158); details: A549 phospho-S6 cytoblot, 5 h, higher = more signal;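 note: serum-stimulated A549 lung adenocarcinoma cells; signal is phosphorylated S6 detected by cytoblot immunostaining with HRP secondary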
# [8] = biological target: NADPH oxidase 2 (Homo sapiens) (UniProt P04839); assay: NOX2-dependent H2O2 signal modulators, primary screen, NOX inhibitor project, cell-based, HEK293-NOX2, PMA-stimulated, Amplex Red fluorescence (AID 1159); details: 45 min, higher = more signal, called active from +8 up or from −8 down; note: test concentration not given here
# [9] = biological target: NADPH oxidase 4 (Homo sapiens) (UniProt Q9NPH5); assay: NOX4-dependent H2O2 signal modulators, primary screen, NOX inhibitor project, cell-based, HEK293-NOX4, tetracycline-induced, Amplex Red fluorescence (AID 1160); details: 45 min, higher = more signal, called active from +8 up or from −8 down
# [10] = biological target: NADPH oxidase 5 (Homo sapiens) (UniProt Q96PH1); assay: NOX5-dependent H2O2 signal modulators, primary screen, NOX inhibitor project, cell-based, HEK293-NOX5, Amplex Red fluorescence (AID 1161); details: HEK293-NOX5, ionomycin, 45 min, higher = more signal
# Sequence of NADPH oxidase 5 (Homo sapiens) (Q96PH1 whole entry, looked up): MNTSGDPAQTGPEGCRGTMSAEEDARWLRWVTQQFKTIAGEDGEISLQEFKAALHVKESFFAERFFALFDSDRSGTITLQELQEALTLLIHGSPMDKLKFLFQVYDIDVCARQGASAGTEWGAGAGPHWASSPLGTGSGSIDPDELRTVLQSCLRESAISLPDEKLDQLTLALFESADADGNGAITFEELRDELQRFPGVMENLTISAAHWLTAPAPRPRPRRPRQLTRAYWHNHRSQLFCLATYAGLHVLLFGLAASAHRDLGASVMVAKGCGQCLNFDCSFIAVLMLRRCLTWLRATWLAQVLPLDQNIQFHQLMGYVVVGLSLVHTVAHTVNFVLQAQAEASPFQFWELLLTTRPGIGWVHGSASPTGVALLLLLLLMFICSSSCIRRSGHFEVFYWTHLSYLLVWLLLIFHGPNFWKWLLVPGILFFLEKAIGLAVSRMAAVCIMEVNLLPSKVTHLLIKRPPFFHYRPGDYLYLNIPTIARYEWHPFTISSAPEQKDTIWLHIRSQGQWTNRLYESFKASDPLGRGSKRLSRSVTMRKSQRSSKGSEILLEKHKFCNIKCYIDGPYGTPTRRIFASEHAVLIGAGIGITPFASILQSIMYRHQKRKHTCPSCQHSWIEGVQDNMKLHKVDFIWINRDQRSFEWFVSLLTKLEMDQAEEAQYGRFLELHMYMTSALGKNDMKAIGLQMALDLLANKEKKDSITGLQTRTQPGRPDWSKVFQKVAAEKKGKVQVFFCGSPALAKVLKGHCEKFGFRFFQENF
# Sequence of NADPH oxidase 2 (Homo sapiens) (P04839 whole entry, looked up): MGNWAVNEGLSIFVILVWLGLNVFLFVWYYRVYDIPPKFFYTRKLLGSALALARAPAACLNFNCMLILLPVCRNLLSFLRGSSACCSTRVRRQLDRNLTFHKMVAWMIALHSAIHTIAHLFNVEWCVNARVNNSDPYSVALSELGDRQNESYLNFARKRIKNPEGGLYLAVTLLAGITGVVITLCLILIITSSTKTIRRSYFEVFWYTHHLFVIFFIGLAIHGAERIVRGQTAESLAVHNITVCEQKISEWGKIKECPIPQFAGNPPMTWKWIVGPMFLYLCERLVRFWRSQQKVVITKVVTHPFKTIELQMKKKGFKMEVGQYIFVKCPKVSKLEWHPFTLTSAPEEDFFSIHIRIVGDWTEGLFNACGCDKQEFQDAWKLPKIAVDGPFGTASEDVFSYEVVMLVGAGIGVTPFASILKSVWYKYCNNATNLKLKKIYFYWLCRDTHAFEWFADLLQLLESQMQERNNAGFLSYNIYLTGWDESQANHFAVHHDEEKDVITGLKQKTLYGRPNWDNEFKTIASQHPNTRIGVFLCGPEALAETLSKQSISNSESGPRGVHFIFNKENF
# Sequence of NADPH oxidase 4 (Homo sapiens) (Q9NPH5 whole entry, looked up): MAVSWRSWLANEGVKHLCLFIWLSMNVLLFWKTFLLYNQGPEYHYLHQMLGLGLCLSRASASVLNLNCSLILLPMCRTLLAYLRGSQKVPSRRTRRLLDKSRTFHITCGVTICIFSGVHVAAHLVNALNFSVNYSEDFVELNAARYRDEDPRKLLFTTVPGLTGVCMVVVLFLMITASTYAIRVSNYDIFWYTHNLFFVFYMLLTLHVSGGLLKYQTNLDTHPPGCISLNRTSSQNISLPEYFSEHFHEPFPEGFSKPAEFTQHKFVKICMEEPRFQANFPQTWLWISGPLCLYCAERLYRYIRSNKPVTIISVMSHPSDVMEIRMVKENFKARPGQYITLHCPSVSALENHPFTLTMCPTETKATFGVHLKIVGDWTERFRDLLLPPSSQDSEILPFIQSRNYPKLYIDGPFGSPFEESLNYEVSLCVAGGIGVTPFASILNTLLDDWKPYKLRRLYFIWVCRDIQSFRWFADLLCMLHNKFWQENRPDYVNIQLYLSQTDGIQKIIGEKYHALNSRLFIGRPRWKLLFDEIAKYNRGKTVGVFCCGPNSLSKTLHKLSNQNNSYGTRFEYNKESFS
Structure (SMILES),z-score [1],composite z-score [2],z-score [3],z-score [4],z-score [5],z-score [6],z-score [7],z-score [8],z-score [9],z-score [10]
O=C1C[C@@](C(=O)NC2CC2)(c2ccc([N+](=O)[O-])cc2)[C@@H](c2ccc(CO)cc2I)N1CC12CC3CC(CC(C3)C1)C2,-1.11 (inactive),0.0158,22.3 (active),6.32 (inactive),1 (inactive),1.99 (inactive),-0.284,1.86 (inactive),0.129 (inactive),1.92
O=C(NCC(F)(F)F)[C@@H]1c2ccccc2C(=O)N(Cc2ccccc2Cl)[C@H]1c1ccc(CO)cc1,0.774 (inactive),-0.27,1.88 (inactive),0.839 (inactive),0.62 (inactive),0.157 (inactive),-0.217,-0.138 (inactive),0.22 (inactive),-0.0659
Cc1ccc(N2C(=O)c3ccccc3[C@@H](C(=O)NCC(F)(F)F)[C@@H]2c2ccc(CO)cc2)nc1,0.734 (inactive),-0.0099,1.32 (inactive),0.422 (inactive),0.827 (inactive),0.38 (inactive),0.189,1.22 (inactive),0.32 (inactive),-0.914
COC(=O)C[C@H]1O[C@]2(C(=O)N(Cc3ccccc3)c3ccc(I)cc32)[C@@H](C)[C@@H]1[Si](C)(C)c1ccc(OC)cc1,-0.562 (inactive),-0.235,1.09 (inactive),0.544 (inactive),0.558 (inactive),0.574 (inactive),1.01,1.89 (inactive),-2.05 (inactive),0.00992
COc1cccc([C@@H]2[C@@H](C)CC[C@H]3C(=O)N4[C@H](c5cccc(OC)c5)[C@@H](C)CC[C@H]4C(=O)N23)c1,-0.0799 (inactive),-0.234,-0.0074 (inactive),-0.69 (inactive),-1.21 (inactive),-0.987 (inactive),3.15,0.181 (inactive),0.349 (inactive),0.796
CN(C)CCCC[C@@H]1NC(=O)[C@@H]2C[C@H](C(=O)NCCCCCNC(=O)CS)[C@H](c3ccc(O)cc3)N2C1=O,1.04 (inactive),-0.227,1.06 (inactive),-1.21 (inactive),-3.46 (inactive),-2.25 (inactive),0.209,0.109 (inactive),0.501 (inactive),0.398
O=C1O[C@@H](c2ccccc2)[C@@H](c2ccccc2)N2[C@@H](c3ccc(O)cc3)[C@]3(C(=O)Nc4ccc(C#CC5(O)CCCCCC5)cc43)[C@@H](C(=O)Nc3nc4ccccc4s3)[C@H]12,1.74 (inactive),0.271,0.733 (inactive),-0.232 (inactive),0.445 (inactive),-0.713 (inactive),1.16,1.62 (inactive),-1.27 (inactive),1.96
Cc1ccc(S[C@]2(C(=O)NCCCN(C)C)CC(=O)N(Cc3ccccc3)[C@@H]2c2ccc(CO)cc2I)cc1,-0.901 (inactive),0.374,8.39 (active),0.909 (inactive),1.94 (inactive),0.256 (inactive),-0.0322,-0.234 (inactive),-1.63 (inactive),1.72
CC[C@H]1C2=C3C(CC[C@H]4C(OC)OC[C@](C)([C@@H]34)N(C(=O)OC(C)(C)C)C2)C(CO)C1CO (stereo not given in full),-0.36 (inactive),0.631,-0.51 (inactive),-0.909 (inactive),-0.337 (inactive),-2.25 (inactive),1.59,-0.108 (inactive),-0.269 (inactive),-2.77
CC(C)(C)OC(=O)CC[C@@]1(C(=O)NCc2ccccc2)N=C(c2ccc(OCCCO)cc2)O[C@@H]1c1ccccc1,1.9 (inactive),0.736,23.9 (active),11.3 (active),1.61 (inactive),1.7 (inactive),3.43,-1.25 (inactive),0.596 (inactive),-0.58
Cc1ccc(S[C@]2(C(=O)NC(C)C)CC(=O)N(Cc3cc(C(F)(F)F)cc(C(F)(F)F)c3)[C@@H]2c2ccc(CO)cc2I)cc1,0.191 (inactive),-0.136,3.22 (inactive),0.504 (inactive),-0.365 (inactive),0.132 (inactive),-0.398,1.57 (inactive),-1.07 (inactive),2.23
CO[C@H]1COC(=O)[C@H](C)COC(=O)[C@H](Cc2ccccc2)NC(=O)CC=C[C@H]1C,0.261 (inactive),0.351,0.341 (inactive),-1.39 (inactive),0.743 (inactive),-1.83 (inactive),0.376,-0.823 (inactive),0.901 (inactive),-0.0208
C[C@@H]1NC(=O)[C@H](Cc2ccccc2)NC(=O)[C@@]23C(=O)N[C@@H](Cc4ccccc4)C2[C@H](C)[C@@]2(C)O[C@H]2C3/C=C/C/C=C\CNC1=O (stereo not given in full),-1.13 (inactive),-0.169,1.87 (inactive),0.316 (inactive),0.134 (inactive),-0.0643 (inactive),-0.248,0.832 (inactive),-0.951 (inactive),0.906
CC(C)=C1C(=O)C(c2ccccc2)=C2CN3C(=O)N(CCc4ccccc4)C(=O)[C@]3(Cc3ccccc3)[C@H]21,-1.7 (inactive),0.341,20.9 (active),3.79 (inactive),1.3 (inactive),0.913 (inactive),-0.621,-0.379 (inactive),0.1 (inactive),0.365
CC1=C([C@H](O)CCc2ccccc2)[C@H](CO)[C@@H]2C(=O)N(Cc3ccccc3)C(=O)[C@@H]2C1,1.85 (inactive),-0.147,5.86 (inactive),0.759 (inactive),0.695 (inactive),0.5 (inactive),0.663,-0.0572 (inactive),0.16 (inactive),-0.798
CCN1C(C)=C(C(=O)OC)[C@@H](c2ccccc2)N2C(=O)[C@@]3(C(=O)OC)O[C@@]12[C@@H]1C(=O)N(C)C(=O)[C@@H]13,-0.871 (inactive),-0.0954,0.339 (inactive),-1.13 (inactive),0.0125 (inactive),-1.65 (inactive),0.629,1.52 (inactive),-1.65 (inactive),-0.267
CCOC(=O)C[C@H]1[C@H](OC(=O)c2cc3ccccc3oc2=O)[C@@H](NC(=O)C2CCCCC2)c2cc(OCCCO)ccc2N1C(=O)c1ccc2ccccc2n1,-0.836 (inactive),-0.0547,4.81 (inactive),0.491 (inactive),0.499 (inactive),0.549 (inactive),-0.725,2.44 (inactive),1.52 (inactive),0.451
COCCOC(=O)N1C(=O)[C@@]2(c3cc(C#CCC(C(=O)OC)C(=O)OC)ccc31)[C@H](C(=O)N1CCN(c3ncccn3)CC1)[C@H]1C(=O)O[C@H](c3ccccc3)[C@H](c3ccccc3)N1[C@@H]2c1ccc(O)cc1,3.34 (inactive),0.443,1.92 (inactive),-0.0642 (inactive),-0.504 (inactive),-1.39 (inactive),1.69,1.28 (inactive),0.7 (inactive),1.82
O=[N+]([O-])c1ccc(C[n+]2ccc3ccc(O)cc3c2)o1,0.653 (inactive),-0.283,1.08 (inactive),-0.678 (inactive),-0.859 (inactive),-1.53 (inactive),0.829,-0.94 (inactive),-1.09 (inactive),-0.424
C#C[C@H](O[Si](C#Cc1ccccc1)(C(C)C)C(C)C)c1ccccc1,-0.0719 (inactive),0.22,0.876 (inactive),0.924 (inactive),-1.54 (inactive),0.234 (inactive),-0.801,0.146 (inactive),-0.779 (inactive),-2.37
CC(C)[Si]1(C(C)C)OCc2cc(C3CC3)nc(-c3ccccc3)c21,2.37 (inactive),-0.0573,2.84 (inactive),0.201 (inactive),0.531 (inactive),-0.15 (inactive),1.34,1.86 (inactive),1.06 (inactive),-1.28
COC(=O)Cn1c(C(=O)N2CCCC2)cc2c1C[C@H]1CN(C(=O)c3ccccc3)[C@@](Cc3ccc(OC)cc3)(C(=O)OC)[C@@H]21,-1.45 (inactive),0.51,15.3 (active),2.13 (inactive),1.68 (inactive),1.43 (inactive),-0.56,0.857 (inactive),0.778 (inactive),2.44
CC(C)(C)OC(=O)CC[C@]1(C(=O)NCCN2CCOCC2)N=C(c2ccc(OCCCO)cc2)O[C@H]1c1ccccc1CN=[N+]=[N-],1.66 (inactive),-0.0162,9.62 (active),0.121 (inactive),0.434 (inactive),-1.81 (inactive),1.04,1.06 (inactive),0.755 (inactive),0.699
COc1cc2c(cc1OC)CN(C(=O)[C@@H]1[C@H]3C(=O)O[C@H](c4ccccc4)[C@H](c4ccccc4)N3[C@H](c3ccccc3OCCO)[C@@]13C(=O)Nc1ccccc13)CC2,1.47 (inactive),0.551,8.6 (active),3.56 (inactive),-0.0442 (inactive),2.22 (inactive),0.206,1.67 (inactive),1.02 (inactive),0.901
CSCC[C@@H]1NC(=O)CC=C[C@@H](C)COC(=O)[C@H](CCSC)NC(=O)CC=C[C@@H](C)COC1=O,-0.77 (inactive),-0.0559,-0.138 (inactive),-0.774 (inactive),-1.73 (inactive),-1.85 (inactive),0.214,-1.26 (inactive),0.731 (inactive),1.5
Cc1ccc(S(=O)(=O)N2[C@@H](c3ccccc3)C(C(=O)O)=CC[C@H]2c2ccccc2)cc1,-1.57 (inactive),-0.0501,0.432 (inactive),0.798 (inactive),0.605 (inactive),0.83 (inactive),-0.259,-0.127 (inactive),-0.375 (inactive),-2.32
